Laboratory results taken from PubChem BioAssay AID1159580 (chemical genetic matrix, 2015).
In all, about 5,500 compounds went through this assay and about 2,000 (36%) were called active. Inconclusive results (about 18%) are left out. Rule as the data show it: active = normalized growth mostly below about 0.91 (no sharp cut-off); inconclusive = no clear call, values can overlap the other calls; inactive = mostly above about 0.92. The list shows a part of the results.

Test: chemical genetic growth profiling, strain panel (AID 1159580);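 also: tested at 20 µM; growth read once vehicle control cultures reached saturation at 30 °C; 1 = growth at the plate median or of vehicle wells; lower values mean less growth of the strain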
Settings: S. cerevisiae deletion strains, growth OD
[1] = locus YHR030C, strain SLT2, active compounds read low
[2] = locus YHR079C, strain IRE1, active compounds read low
[3] = locus YJL095W, strain BCK1, active compounds read low
[4] = locus YJR066W, strain TOR1, active compounds read low
[5] = locus YLR113W, strain HOG1, active compounds read low
[6] = locus YNL183C, strain NPR1, active compounds read low
[7] = locus YOR231W, strain MKK1, active compounds read low
[8] = locus YPL256C, strain CLN2, active compounds read low
[9] = locus YAL013W, strain DEP1, active compounds read low
[10] = locus YAL040C, strain CLN3, active compounds read low
[11] = locus YER002W, strain NOP16, active compounds read low
[12] = locus YMR263W, strain SAP30, active compounds read low
[13] = locus YNL153C, strain GIM3, active compounds read low
[14] = locus YNL175C, strain NOP13, active compounds read low
[15] = locus YNL197C, strain WHI3, active compounds read low
[16] = locus YNL224C, strain SQS1, active compounds read low
[17] = locus YNL322C, strain KRE1, active compounds read low
[18] = locus YOR083W, strain WHI5 (second series), active compounds read low
[19] = locus YPL055C, strain LGE1, active compounds read low
[20] = locus YPL241C, strain CIN2, active compounds read low
[21] = locus YJR075W, strain HOC1, active compounds read low

Measured: normalized growth

C[N+](C)(C)C[C@H](O)CC(=O)[O-]
inactive: [1] 0.972 | [2] 0.984 | [3] 1.02 | [4] 0.923 | [5] 1.01 | [6] 0.923 | [7] 0.962 | [8] 0.961

NCCc1ccc(S(=O)(=O)F)cc1
inactive: [9] 1 | [10] 1.01 | [11] 1.02 | [12] 1 | [13] 1.03 | [14] 1 | [15] 1.04 | [16] 1 | [17] 1.01 | [18] 0.997 | [19] 1.02 | [20] 1.01

O=C(O)CC(O)(CC(=O)O)C(=O)O
inactive: locus YAL021C, strain ccr4, active compounds read low 1 | locus YAL026C, strain drs2, active compounds read low 1.01 | locus YAL030W, strain snc1, active compounds read low 1 | locus YBL061C, strain skt5, active compounds read low 1.01 | locus YBR009C, strain hhf1, active compounds read low 1 | locus YBR023C, strain chs3, active compounds read low 1.01 | locus YBR171W, strain sec66, active compounds read low 1.01 | locus YBR231C, strain swc5, active compounds read low 1.01 | locus YBR279W, strain paf1, active compounds read low 1 | locus YCL011C, strain gbp2, active compounds read low 1.01 | locus YCL016C, strain dcc1, active compounds read low 0.997 | locus YCL069W, strain vba3, active compounds read low 1.01 | locus YCR088W, strain abp1, active compounds read low 1.02 | locus YDL005C, strain med2, active compounds read low 1.01 | locus YDL040C, strain nat1, active compounds read low 1.01 | locus YDR001C, strain nth1, active compounds read low 0.998 | locus YDR069C, strain doa4, active compounds read low 1.03 | locus YDR137W, strain rgp1, active compounds read low 1 | locus YDR159W, strain sac3, active compounds read low 1 | locus YDR195W, strain ref2 1.05 | locus YDR297W, strain sur2, active compounds read low 0.994 | locus YDR334W, strain swr1, active compounds read low 1 | locus YDR335W, strain msn5, active compounds read low 1.01 | locus YDR392W, strain spt3, active compounds read low 0.966 | locus YEL003W, strain gim4, active compounds read low 0.998 | locus YEL037C, strain rad23, active compounds read low 1.01 | locus YEL061C, strain CIN8 (second series), active compounds read low 1 | locus YER015W, strain faa2, active compounds read low 1.02 | locus YER016W, strain bim1, active compounds read low 1.01 | locus YER111C, strain swi4, active compounds read low 1.01 | locus YER155C, strain BEM2 (second series), active compounds read low 1.05 | locus YFR010W, strain ubp6, active compounds read low 1.02 | locus YGL167C, strain pmr1, active compounds read low 1.01 | locus YGL173C, strain kem1, active compounds read low 0.999 | locus YGL227W, strain vid30, active compounds read low 1.01 | locus YGL240W, strain doc1, active compounds read low 1.02 | locus YGL253W, strain hxk2, active compounds read low 0.997 | locus YHR013C, strain ard1, active compounds read low 1 | locus YHR027C, strain rpn1, active compounds read low 1.01 | [1] 0.979 | [2] 0.995 | locus YHR142W, strain chs7, active compounds read low 0.993 | locus YJL092W, strain hpr5, active compounds read low 1.01 | locus YJL095W, strain BCK1 (second series), active compounds read low 1.02 | [3] 1.02 | locus YJL115W, strain asf1, active compounds read low 1.03 | locus YJL129C, strain trk1, active compounds read low 1.03 | locus YJL154C, strain vps35, active compounds read low 1.01 | locus YJL164C, strain tpk1, active compounds read low 1 | locus YJL166W, strain qcr8, active compounds read low 1.03 | locus YJL187C, strain SWE1, active compounds read low 1.01 | [4] 0.953 | locus YKL160W, strain elf1, active compounds read low 1.01 | locus YKR026C, strain gcn3, active compounds read low 1.01 | locus YKR091W, strain srl3, active compounds read low 1.01 | locus YLL001W, strain dnm1, active compounds read low 1.01 | locus YLL026W, active compounds read low 0.999 | locus YLL041C, strain sdh2, active compounds read low 1.01 | locus YLR027C, strain aat2, active compounds read low 1 | [5] 1.02 | locus YLR221C, strain rsa3, active compounds read low 0.988 | locus YLR258W, strain gsy2, active compounds read low 1.01 | locus YLR262C, strain YPT6 (second series), active compounds read low 1.02 | locus YLR320W, strain mms22, active compounds read low 0.998 | locus YLR342W, strain FKS1, active compounds read low 1.02 | locus YLR357W, strain rsc2, active compounds read low 1 | locus YLR370C, strain arc18, active compounds read low 0.982 | locus YLR384C, strain iki3, active compounds read low 1.01 | locus YML120C, strain ndi1, active compounds read low 1.01 | locus YMR058W, strain fet3, active compounds read low 1.01 | locus YMR125W, strain sto1, active compounds read low 1.02 | locus YMR129W, active compounds read low 1.01 | locus YMR205C, strain PFK2, active compounds read low 1.01 | locus YMR231W, strain pep5, active compounds read low 1.01 | locus YNL071W, strain lat1, active compounds read low 1 | [6] 0.98 | locus YNL209W, strain ssb2, active compounds read low 0.998 | locus YNL248C, strain rpa49, active compounds read low 1.01 | locus YNL322C, strain KRE1 (second series), active compounds read low 1 | locus YNR049C, strain mso1, active compounds read low 1 | locus YOR001W, strain rrp6, active compounds read low 1.04 | locus YOR070C, strain gyp1, active compounds read low 1.01 | locus YOR080W, strain dia2, active compounds read low 1.02 | locus YOR083W, strain WHI5, active compounds read low 1.02 | locus YOR106W, strain vam3, active compounds read low 1.02 | [7] 0.985 | locus YOR265W, strain rbl2, active compounds read low 1.01 | locus YOR270C, strain vph1, active compounds read low 0.988 | locus YOR290C, strain snf2, active compounds read low 0.99 | locus YPL051W, strain arl3, active compounds read low 1.01 | locus YPL078C, strain atp4, active compounds read low 1.03 | locus YPL106C, strain sse1, active compounds read low 1.01 | locus YPL240C, strain hsp82, active compounds read low 1 | [8] 0.968

CCCCCC(O)CCCC(=O)O (centres undefined)
inactive: [10] 1.02 | locus YCL061C, strain MRC1 (second series), active compounds read low 1.01 | locus YDR363W, strain ESC2, active compounds read low 1.01 | [11] 1.03 | [21] 1.02 | [14] 1.02 | [15] 1.05 | [16] 0.991 | [18] 1.06

CCCC(CC(=O)O)(C(=O)O)c1ccccc1 (centres undefined)
inactive: [9] 1.01 | locus YBR229C, strain ROT2, active compounds read low 1 | locus YCL061C, strain MRC1, active compounds read low 1.01 | locus YDL101C, strain DUN1, active compounds read low 1.01 | locus YDR150W, strain NUM1, active compounds read low 1 | locus YEL061C, strain CIN8, active compounds read low 1.01 | locus YGR078C, strain PAC10, active compounds read low 1 | locus YGR229C, strain SMI1, active compounds read low 1.01 | [1] 1.12 | locus YHR087W, strain rtc3, active compounds read low 1 | locus YJR043C, strain POL32, active compounds read low 1.01 | [21] 1 | locus YLR039C, strain RIC1, active compounds read low 1.03 | locus YLR058C, strain SHM2 (second series), active compounds read low 1.01 | locus YLR085C, strain ARP6, active compounds read low 1.05 | locus YLR262C, strain YPT6, active compounds read low 1.02 | locus YML094W, strain GIM5, active compounds read low 1.02 | locus YMR219W, strain ESC1, active compounds read low 1.01 | [12] 1 | [13] 1 | locus YNL298W, strain CLA4 (second series), active compounds read low 1.03 | [17] 0.998 | locus YNR030W, strain Alg12, active compounds read low 1.01 | [19] 1.06 | [20] 1.02 | locus YPR135W, strain CTF4, active compounds read low 1.06
